Molecules are shown by their SMILES. Hit rate of the full screen: of about 2,300 compounds, fewer than 10 were called active.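 How the source made its calls: active means yellow fluorescent protein signal ratio exceeding the buffer control mean by over 5 SD of those controls; inactive means the rest.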 These entries were drawn from the full list.

This experiment is described as follows: iodide YFP quench changes in parental YFP-HEK293, counter-screen for TMEM16A inhibitor project, cell-based (AID 652233).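 Further: ratio is mean of duplicate wells from kinetic YFP trace.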 The conditions noted are these: ionomycin, at 10 µM.
Consider `Cc1nc2ccccc2cc1OCc1ccc(F)cc1`, for which the YFP ratio F(max-min)/F0 is -0.66 (inactive). On to `CCCCNC(=O)CSc1nc2n[nH]c(C)c2c(=N)n1-c1cccc(Cl)c1C`, for which the YFP ratio F(max-min)/F0 was -0.786 (inactive). For `c1ccc(-c2nnc(SCc3nc4ccccc4[nH]3)o2)cc1` the value was -1.02 (inactive). To `COc1ccc(OCC(=O)NCCc2ccc(S(N)(=O)=O)cc2)cc1` belongs -0.874 (inactive); to `COc1ccc(S(=O)(=O)NCCCCOc2ccc(Cl)cc2)cc1`, -1.14 (inactive); to `O=C(CNCCC1=CCCCC1)Nc1ccccc1N1CCCCCC1`, -1.09 (inactive).

Take `CN(c1cccc(NC(=O)c2ccc(CN3CCc4ccccc4C3)cc2)c1)S(C)(=O)=O`: the YFP ratio F(max-min)/F0 is -0.916 (inactive).

Turning to `Cc1ccc(-n2ncc3c(N4CCN(c5ccc(F)cc5)CC4)ncnc32)c(C)c1`, the YFP ratio F(max-min)/F0 is -0.733 (inactive). For `CCCCCc1ccc(-c2ccc(C(=O)O)cc2)nc1`, the YFP ratio F(max-min)/F0 is -0.857 (inactive).

With `O=C(Nc1cccc(S(=O)(=O)Nc2ccc(Cl)cc2)c1)c1ccc2c(c1)OCCO2`, the YFP ratio F(max-min)/F0 is -1.08 (inactive). Consider `S=C(NCc1ccc(Cl)cc1)NC12CC3CC(CC(C3)C1)C2`, for which the YFP ratio F(max-min)/F0 is -1.22 (inactive).

In the case of `Cc1nc(C)c(-c2csc(NCCc3ccccc3)n2)s1`, the YFP ratio F(max-min)/F0 is -0.901 (inactive). Turning to `Cc1cc(C)cc(NS(=O)(=O)c2ccc(Oc3ncc(C(F)(F)F)cc3Cl)cc2)c1`, the YFP ratio F(max-min)/F0 was -0.961 (inactive). For `N#Cc1nc(COc2ccc(-c3ccccc3)cc2)oc1NCc1cccnc1` the value was -0.991 (inactive); for `Cn1c(=O)n(C)c2cc(S(=O)(=O)N3CCCc4ccccc43)ccc21`, -1.35 (inactive). For `COc1ccc(CNc2nnnn2C)cc1` the value was -0.894 (inactive); for `O=C1c2ccccc2C(Nc2ccc3c(c2)OCCO3)N1Cc1ccco1` (configuration not stated), -0.965 (inactive); for `O=C(COC(=O)CCc1c[nH]c(=O)[nH]1)Nc1ccccc1Cl`, -0.772 (inactive). To `N#CC1=C(SCc2ccccc2)NC(=O)C(C#N)C12CCCC2` (configuration not stated) belongs -0.894 (inactive). Consider `O=C(COc1ccccc1)NCc1ccc2c(c1)OCO2`, for which the YFP ratio F(max-min)/F0 was -1.01 (inactive).

Regarding `S=C(NCc1cccs1)Nc1ccc(Cl)cc1`, the YFP ratio F(max-min)/F0 was -1.2 (inactive). To `Cc1ccc(C)c(N2CCN(S(=O)(=O)c3ccc4c(c3)oc(=O)n4C)CC2)c1` belongs -1.24 (inactive); to `Cc1cc(C=O)c(C)n1-c1ccc(NC2CCCCC2)c([N+](=O)[O-])c1`, -0.94 (inactive). For `CC(=O)c1c(C)[nH]c(C(=O)COC(=O)c2cccc(S(=O)(=O)N(C)c3ccccc3)c2)c1C` the value was -1.08 (inactive); for `O=C(Nc1nc(-c2ccc3c(c2)OCO3)cs1)c1ccncc1`, -0.891 (inactive). For `CC(NC(=O)c1ccco1)C(=O)Nc1nc(-c2ccccn2)cs1` (configuration not stated) the value was -1.13 (inactive). `Cc1ccc(N2C(=O)S/C(=C/c3cn(C)c4ccccc34)C2=O)cc1`: the YFP ratio F(max-min)/F0 was -0.76 (inactive).

Turning to `COc1ccc(CN(C)C(=O)CC(c2ccccc2)c2ccccc2)cc1`, the YFP ratio F(max-min)/F0 was -1.04 (inactive).

As for `CCOC(=O)N1CCN(C(=O)c2ccc3c(c2)N(Cc2ccc(C)cc2)CCS3)CC1`, the YFP ratio F(max-min)/F0 was -1.18 (inactive). As for `Cc1noc(C)c1COC(=O)c1cc2ccccc2cc1O`, the YFP ratio F(max-min)/F0 was -0.996 (inactive). To `COc1ccc2[nH]cc(/C=C(/C#N)S(=O)(=O)c3ccccc3)c2c1` belongs -1.14 (inactive).

As for `O=C(N/N=C/c1cc(Cl)cc([N+](=O)[O-])c1O)C(O)(c1ccccc1)c1ccccc1`, the YFP ratio F(max-min)/F0 was -0.984 (inactive). To `Cc1ccc2c(c1)N(S(=O)(=O)c1cc(-c3cc(C)no3)ccc1C)CCO2` belongs -0.714 (inactive); to `COc1ccc(CCC(=O)c2ccc(OC)cc2)cc1`, -1.35 (inactive); to `Cc1ccc(-c2noc(CSc3nnnn3-c3ccccc3)n2)cc1`, -0.963 (inactive). For `CC(C)(C)C(=O)/C(C#N)=C/c1ccc(O)cc1` the value was -1.08 (inactive); for `COC(=O)c1ccc(COC(=O)c2c(C)nn(Cc3ccccc3Cl)c2Cl)o1`, -1.29 (inactive). For `CC1=NN(c2cccc(Cl)c2)C(=O)C12CC(C)=C(C)CS2` (configuration not stated) the value was -1.3 (inactive). Consider `CCOC(=O)c1cccc(NC(=O)CCn2nnc3ccccc32)c1`, for which the YFP ratio F(max-min)/F0 is -1.02 (inactive). To `C=C(C)Cn1c(C)cc(C)c(S(=O)(=O)c2ccccc2C)c1=O` belongs -0.995 (inactive); to `Cc1nc2c(C(=O)NCc3ccc4c(c3)OCO4)c[nH]n2c(=O)c1Cc1ccccc1F`, -1.21 (inactive); to `COC(=O)c1ccc(NC(=O)c2ccccc2NS(=O)(=O)c2ccccc2)cc1`, -0.979 (inactive). For `O=C(NC(=S)Nc1ccccc1C(=O)O)c1ccc(-c2ccc(Br)cc2)o1`, the YFP ratio F(max-min)/F0 is -1.06 (inactive). To `CN1c2ccc(C=O)c3c(C=O)ccc(c23)N(C)C1(C)C` belongs -1 (inactive). For `Cc1ccccc1-n1nnnc1SCCCC(=O)c1ccc(F)cc1` the value was -1.2 (inactive). For `Cc1ccc(F)cc1NC(=O)Cc1nn(C)c(=O)c2ccccc12` the value was -1.06 (inactive). For the compound `CC(C)CNC(=S)NNC(=O)c1nn(C)cc1Cl`, the YFP ratio F(max-min)/F0 was -0.979 (inactive).

In the case of `Cc1ccc(-n2[nH]c(C)c(/C=N/N3C(=O)c4cccc5cccc(c45)C3=O)c2=O)cc1`, the YFP ratio F(max-min)/F0 is -0.991 (inactive). For `Cc1nc(SCC(=O)N2CCc3ccccc3C2)c2c(C)c(C)sc2n1` the value was -1.07 (inactive). On to `CSc1nsc(NC(=O)Nc2ccccc2)n1`, for which the YFP ratio F(max-min)/F0 was -0.839 (inactive). For `CCOC(=O)N1CC=C2C(C#N)=C(N)C(C#N)(C#N)[C@H](c3cccs3)[C@H]2C1`, the YFP ratio F(max-min)/F0 was -1.01 (inactive). As to `CCC(=O)Nc1ccc2nc(C)n(Cc3ccccc3Cl)c(=O)c2c1`, the YFP ratio F(max-min)/F0 is -1.04 (inactive). For `Cc1cccc(N=Nc2c(O)[nH]c3ccc(F)cc23)c1` the value was -0.957 (inactive); for `COc1cccc(CNS(=O)(=O)c2ccc3c(c2)CC(C)N3C(=O)C2CCC2)c1` (configuration not stated), -1.01 (inactive); for `C=CCn1c(SCC(=O)Nc2nc3ccccc3s2)nnc1-c1ccccc1O`, -1.05 (inactive). Consider `Fc1ccc(CSc2nnc(-c3cc4c(s3)-c3ccccc3CC4)o2)cc1`, for which the YFP ratio F(max-min)/F0 is -0.984 (inactive). For `O=C(CSCc1ccc(Cl)cc1)N1CCN(Cc2ccc3c(c2)OCO3)CC1` the value was -1.19 (inactive); for `CSc1cccc(NC(=S)N(C(C)C)C(C)c2ccccn2)c1` (configuration not stated), -0.907 (inactive); for `CCCCn1ccnc1C(=O)c1cccc(S(=O)(=O)N2c3ccccc3CC2C)c1` (configuration not stated), -1.39 (inactive).

Consider `O=C(Nc1ccccc1)c1ccccc1NC(=O)C(F)(F)F`, for which the YFP ratio F(max-min)/F0 was -0.833 (inactive). For `Cn1c(CN2CCOCC2)nc2cc(NC(=O)c3ccc(Cl)cc3)ccc21`, the YFP ratio F(max-min)/F0 is -0.87 (inactive). For `Cc1ccc(C(=O)O)cc1-c1ccc(/C=C2\SC(=O)N(CC(=O)Nc3ccc4c(c3)OCO4)C2=O)o1` the value was -1.05 (inactive); for `CCc1cc2c(N3CCN(c4nnc(CC)s4)CC3)ncnc2s1`, -1.01 (inactive). To `Cc1ccc(-c2csc(-c3c[nH]c4ccccc34)n2)cc1` belongs -0.919 (inactive); to `CN(Cc1cccnc1)C(=O)c1cc(COc2ccc3ncccc3c2)on1`, -0.909 (inactive). As to `CCOC(=O)C1CCN(c2ncnc3c2oc2ccc(Br)cc23)CC1`, the YFP ratio F(max-min)/F0 was -1.19 (inactive). To `O=C1NC(=O)C2C1C(c1ccc([N+](=O)[O-])cc1)=NN2Cc1ccccc1` (configuration not stated) belongs -1.22 (inactive); to `Cc1ccc2c(c1)N(CC(=O)N1CCCc3ccccc31)C(=O)C(C)O2` (configuration not stated), -1.08 (inactive); to `O=S1(=O)CCN(Cc2ccccc2Cl)CC1`, -0.979 (inactive). For `N#Cc1nc(N)nc(N(c2ccccc2)c2ccccc2)n1` the value was -1.24 (inactive); for `CCCOc1ccc(Cc2c(Cl)nc(SC)nc2NC)cc1`, -1.09 (inactive). Regarding `Cc1ccc(NC(=O)CN(C)CC(=O)Nc2cccc(F)c2)cc1[N+](=O)[O-]`, the YFP ratio F(max-min)/F0 was -0.913 (inactive). For `CCN(CC)S(=O)(=O)c1ccc(N(C)Cc2ccc(C(F)(F)F)cc2)nc1` the value was -1.04 (inactive). To `CC1CCN(C(=O)c2ccc(CSc3ccc(Cl)cc3)cc2)CC1` belongs -0.991 (inactive). For `COc1ccc(-n2c(C)cc(C(=O)CSc3nnc(-c4cccs4)o3)c2C)cc1` the value was -1.16 (inactive). Regarding `CCn1nccc1C(=O)Nc1ccc(S(=O)(=O)NC23CC4CC(CC(C4)C2)C3)cc1`, the YFP ratio F(max-min)/F0 is -1.03 (inactive).

As for `O=C(CN1CCN(C(=S)NC2CCCC2)CC1)Nc1ccc(Oc2ccccc2)cc1`, the YFP ratio F(max-min)/F0 is -1.09 (inactive). With `Cc1ccc(N)cc1-n1c(C)ccc1C`, the YFP ratio F(max-min)/F0 was -1.02 (inactive). To `CN(C)c1cc[n+](Cc2ccccc2)cc1` belongs -1.12 (inactive); to `Cn1c(CCN2CCCCCC2)nc2cc(NC(=O)Nc3ccccc3)ccc21`, -1.1 (inactive). For `COc1cc(CC(=O)Nc2nc(-c3ccc(F)c(F)c3)cs2)cc(OC)c1OC` the value was -1.01 (inactive); for `S=C(NCC1CCCO1)N1CCN(c2ccc(Cl)c(Cl)c2)CC1` (configuration not stated), -0.789 (inactive); for `O=c1cc(C(F)(F)F)[nH]c(=O)n1C1CCCCC1`, -1.23 (inactive). With `CCCc1cc(=S)n2c([nH]c3ccccc32)c1C#N`, the YFP ratio F(max-min)/F0 was -0.888 (inactive). To `Cc1ccc(NC(=O)C(C)c2cccc(C(=O)c3ccccc3)c2)cc1` (configuration not stated) belongs -1.26 (inactive); to `Cc1nc(CNS(=O)(=O)c2ccc(Oc3ccccc3)cc2)cs1`, -1.1 (inactive). `C=CCSc1nsc(NC(=O)Nc2cccc(C(C)=O)c2)n1`: the YFP ratio F(max-min)/F0 was -1.12 (inactive). For `O=C(O)c1ccc(NC(=O)C2CCCCC2)cc1`, the YFP ratio F(max-min)/F0 was -1.22 (inactive). For `Fc1ccc2[nH]c3c(N4CCSCC4)ncnc3c2c1` the value was -1.05 (inactive); for `CCCC(=O)Nc1ccccc1N1CCN(C(=O)c2ccccc2)CC1`, -1.02 (inactive); for `COc1ccc(-c2nc(CCNC(=O)c3ccc(Br)o3)cs2)cc1`, -1.06 (inactive). Regarding `COc1ccc(NC(=O)C2=CC(c3ccc(OC)c(OC)c3)=NS(=O)(=O)N2C)cc1`, the YFP ratio F(max-min)/F0 was -1.13 (inactive). To `Cc1[nH]n(-c2cccc(Cl)c2)c(=O)c1-c1ccc(Cl)cc1` belongs -0.864 (inactive); to `CCOC(=O)C1=C(CN2CCc3ccccc32)NC(=O)NC1c1cccc([N+](=O)[O-])c1` (configuration not stated), -1.14 (inactive); to `Cc1ccc(C)c(N2CCN(C(=O)CCCCn3c(=O)[nH]c4ccccc4c3=O)CC2)c1`, -1 (inactive). For `CSc1nnc2c(n1)OC(c1ccsc1)N(C(C)=O)c1ccccc1-2` (configuration not stated) the value was -1.24 (inactive). With `CC(=O)c1cc(CN2CCC(C(=O)Nc3cccc(-c4cscn4)c3)CC2)cs1`, the YFP ratio F(max-min)/F0 is -0.907 (inactive). For `Cc1cccc(-n2c(SCC(N)=O)nc3c(c2=O)C2(CCCCC2)Cc2ccccc2-3)c1` the value was -0.969 (inactive); for `COc1ccc(C(=O)NC2CCCc3c2cnn3-c2cccc(C)c2C)c(OC)n1` (configuration not stated), -0.94 (inactive); for `CCOC(=O)C(Sc1ncc(C#N)c(N)n1)C(C)C` (configuration not stated), -1.02 (inactive). For `O=C(NCCc1ccc2c(c1)OCCO2)c1cc2ccccc2o1` the value was -0.931 (inactive); for `COc1ccc(Cl)cc1NC(=O)CCS(=O)(=O)c1cc2c(cc1C)NC(=O)CO2`, -0.855 (inactive).

The values are drawn from PubChem BioAssay AID652233 (Johns Hopkins Ion Channel Center, 2013).
